E coli Lon inh: inhibitors of E. coli Lon protease | actives 0.42% (n = 360,000) | inhibition, % at 7.94 µM | purified E. coli Lon protease, fluorescence polarization; in the data active = inhibition above about 13%, passing the limit was not always enough;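 note: 0% = enzyme with probe and DMSO and 100% = no enzyme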
Target sequence (P0A9M0 whole entry, looked up): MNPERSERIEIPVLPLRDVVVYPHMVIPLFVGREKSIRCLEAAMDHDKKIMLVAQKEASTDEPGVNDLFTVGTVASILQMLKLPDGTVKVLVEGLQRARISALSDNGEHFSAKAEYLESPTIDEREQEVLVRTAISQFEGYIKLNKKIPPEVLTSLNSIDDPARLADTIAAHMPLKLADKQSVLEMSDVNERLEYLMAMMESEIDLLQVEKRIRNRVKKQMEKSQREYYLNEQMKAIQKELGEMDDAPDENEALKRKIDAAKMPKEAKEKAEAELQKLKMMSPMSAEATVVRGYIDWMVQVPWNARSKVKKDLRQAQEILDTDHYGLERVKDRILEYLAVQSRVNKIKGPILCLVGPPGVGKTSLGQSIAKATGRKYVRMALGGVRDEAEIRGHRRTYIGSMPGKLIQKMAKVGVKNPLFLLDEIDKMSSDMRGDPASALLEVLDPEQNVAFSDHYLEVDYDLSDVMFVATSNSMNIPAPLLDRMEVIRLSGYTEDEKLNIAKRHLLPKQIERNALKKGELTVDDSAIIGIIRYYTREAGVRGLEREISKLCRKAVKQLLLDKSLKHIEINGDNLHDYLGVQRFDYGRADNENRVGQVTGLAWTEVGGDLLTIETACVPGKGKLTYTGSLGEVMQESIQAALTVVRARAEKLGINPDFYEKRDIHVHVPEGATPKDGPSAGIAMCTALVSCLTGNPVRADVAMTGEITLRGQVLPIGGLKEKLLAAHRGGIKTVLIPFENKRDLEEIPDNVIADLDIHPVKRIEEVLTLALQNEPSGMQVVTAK
RTF Ca sens inh: cardiac RTF calcium desensitization | IANBD-labeled cardiac RTF, Ca2+ fluorescence | inhibition, % at 7.15 µM | P19429+P45379 | AID 493244 | actives 0.12% (n = 340,000);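 active = inhibition above the mean inhibition of all tested compounds plus 3 SD, cut at about 17% in these data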;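 note: assay run at fixed EC70 calcium of 1.6 mM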
LANA DNA inh: KSHV C-LANA DNA binding inhibition; MBP-C-LANA/FAM-LBS DNA binding, fluorescence polarization; inhibition, % at 9 µM; actives 0.078% (n = 340,000);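 active = highest replicate inhibition at or above 60% at 9 µM, even if other replicates fall short; inactive = all replicates below 60% inhibition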;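 note: 0% = neutral control wells and 100% = 4 µM acridine orange control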
cardiac RTF act: increases calcium sensitivity of human cardiac regulated thin filaments; actives 0.24% (n = 340,000); activation, % at 7.2 µM; P19429+P45379; IANBD-labeled TnC RTF fluorescence at EC20 calcium; 0% EC20 calcium, 100% full calcium;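 active = activation above the mean over all tested compounds plus 3 SD, cut at about 30% in these data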;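 note: rise in fluorescence read as greater calcium sensitivity of cardiac thin filaments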
Keap1-Nrf2 PPI: inhibitors of human Keap1-Nrf2 protein-protein interaction; Q14145; inhibition, % at 9.4 µM; actives 0.15% (n = 340,000); Keap1 Kelch-Nrf2 peptide fluorescence polarization, 1536-well; AID 504523; in the data active = inhibition above about 12%;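 note: human Keap1 Kelch domain with fluorescein labeled Nrf2 9mer peptide probe; 0% = neutral control wells and 100% = peptide positive control; higher means more block of Keap1 binding to Nrf2 peptide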
LANA-H2A inh: blocks KSHV LANA binding to histone H2A/H2B. Q9QR71. cell-free LANA-H2A/H2B peptide, fluorescence polarization. inhibition, % (test concentration not listed). actives 0.6% (n = 320,000); in the data active = inhibition mostly above about 10%, no sharp cut-off; inactive = mostly below about 6.7%
RTF inh confirm: cardiac RTF calcium sensitivity inhibition, confirmation; shares compounds with RTF Ca sens inh; reconstituted cardiac thin filaments, calcium sensitivity fluorescence; inhibition, % at 7.15 µM; actives 8% (n = 360); AID 504635; in the data active = inhibition above about 18%
DNA intercal 2: intercalates DNA, flagged as C-LANA false positive. shares compounds with LANA DNA inh. Acridine orange-DNA displacement, fluorescence polarization. AC50, µM (highest dose often 35 µM), without a hit: top-dose activity change, negative = inhibition. 20 tested, under 10 active. AID 588364;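 active = signal drop with an AC50 no more than ten times the top valid dose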
Keap1 TSA: Keap1 (human) Kelch domain binding | shares compounds with Keap1-Nrf2 PPI | Keap1 Kelch thermal shift, delta Tm; stronger effect = higher value | max delta Tm, degrees C | actives 8% (n = 400) | AID 651823; in the data active = max delta Tm above about 0.48 degrees C
Dye-only ctr: counter-screen for Keap1 thermal shift hits: dye-only artifacts | shares compounds with Keap1-Nrf2 PPI | Sypro Orange dye-only thermal melt, no protein, delta Tm; top dose 26 µM | delta Tm, degrees C (no concentration beside the values) | 140 tested, under 10 active | AID 651858;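 active = at highest dose tested, delta Tm positive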
eLon confirm: E. coli Lon inhibition confirmation; shares compounds with E coli Lon inh; purified E. coli Lon, fluorescence polarization; inhibition, % at 7.94 µM; actives 31% (n = 1,400); in the data active = inhibition above about 16%;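 note: 0% = enzyme with probe and DMSO and 100% = no enzyme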
Active calls of the source: *; . = not tested or not shown. Sampled rows, rich in hits. Any-hit rate of the full collection: about 1.3%.

SMILES	E coli Lon inh	RTF Ca sens inh	LANA DNA inh	cardiac RTF act	Keap1-Nrf2 PPI	LANA-H2A inh	RTF inh confirm	others
O=C(c1ccccn1)N(Cc1ccco1)C1(C(=O)NC2CCCCC2)CCCCC1	-3	3	-1	0	0	-1	.
CCN(Cc1nc(-c2cccc(C)c2)no1)C(=O)c1ccco1	-13	-10	-1	2	2	-9	.
COc1ccc(N2CCN(C(c3nnnn3C3CCCC3)C(C)C)CC2)cc1 (stereo unspecified)	-2	-4	0	0	-1	4	.
Cc1cc(NC(=O)CSc2nnc(-c3ccccc3Cl)o2)no1	2	-2	0	-3	1	0	.
CCOC(=O)/C(=C/c1ccc(OC(=O)c2ccncc2)cc1)C(C)=O	1	-6	-2	-2	0	-2	.
O=S(=O)(O)c1ccc(O)c2cc(Nc3ccccc3)ccc12	3	105*	120*	-48	25*	.	50*	Keap1 TSA=0.97*
O=[N+]([O-])c1cc([N+](=O)[O-])c2oc(-c3ccccc3)c(Br)c2c1O	-1	27*	4	-30	-2	.	12
Cc1ccc(OCC(=O)N(C)C2CCCCC2)c([N+](=O)[O-])n1	4	-3	2	-4	-3	-2	.
CCOc1ccc(C(=S)N2CCCC2)cc1OCC	-5	-5	-1	7	-5	-2	.
CC1=NN(c2cccc(C(=O)O)c2)C(=O)/C1=C\C=C\c1ccco1	-8	35*	92*	-36	7	-6	11	DNA intercal 2=9%
NS(=O)(=O)c1cc(C(=O)NC2CCSc3ccccc32)ccc1Cl (stereo unspecified)	18*	31*	90*	-53	20*	2	4	Keap1 TSA=-0.14;Dye-only ctr=-27;eLon confirm=17*
COC(=O)c1ccccc1NC(=O)CCS(=O)(=O)c1ccc(Br)cc1	3	3	48	-1	-4	.	.	DNA intercal 2=5%
CCCNC(=O)CSc1nccn1Cc1ccc(OC)cc1	2	18*	2	3	5	-1	-1
O=C(C1CCCN(S(=O)(=O)c2cccc3nsnc23)C1)N1CCCCCC1 (stereo unspecified)	0	17*	0	2	4	0	2
CC(C)c1ccc(/C=C2\Oc3c(ccc(O)c3CN3CCN(C)CC3)C2=O)cc1	-83	-46	12	22	-16	1	.
O=S(=O)(c1ccc(F)cc1)N1CCN(Cc2ccccn2)CC1	1	-1	0	-1	-4	2	.
O=C(COc1ccc(Br)cc1Br)NC(=S)N1CCCc2ccccc21	7	17*	0	0	-2	-1	-3
CN(C)CCCN1C(=O)C2CCc3[nH]c4ccccc4c3C2C1=O (stereo unspecified)	24*	19*	4	6	0	-3	-4	eLon confirm=-2
O=C(CCS(=O)(=O)Cc1ccccc1)N1CCc2ccccc2C1	-4	-1	0	-7	-2	1	.
CCOc1ccccc1NC(=O)c1ccc2c(O)c(S(=O)(=O)c3ccccc3)c(=O)[nH]c2c1	-2	.	.	.	.	.	.
Cc1cccnc1NC(=O)C1CCCN1S(=O)(=O)c1ccc(Cl)cc1 (stereo unspecified)	4	29*	0	-5	-2	2	-3
O=S(=O)(O)c1cc(O)c2ccc(Nc3ccccc3)cc2c1	6	33*	92*	-13	3	.	10
O=C(c1cccnc1Nc1ccccc1F)N1CCOCC1	-4	-5	2	0	-3	1	.
O=C(Cn1c(=O)[nH]c2ccccc2c1=O)Nc1ccc2c(c1)OCO2	3	2	0	-4	4	0	.
COCCNc1oc(/C=C/c2ccccc2OC)nc1S(=O)(=O)c1ccccc1	1	18*	-1	0	-3	7	8
SMILES	E coli Lon inh	RTF Ca sens inh	LANA DNA inh	cardiac RTF act	Keap1-Nrf2 PPI	LANA-H2A inh	RTF inh confirm	others
Cc1ccc(CNS(=O)(=O)c2ccc([N+](=O)[O-])cc2)cc1	-1	-6	0	5	-2	-2	.
O=C(NCC(c1cccs1)N1CCOCC1)c1ccc([N+](=O)[O-])cc1 (stereo unspecified)	1	17*	3	-5	0	11	-3
O=C(O)C1Nc2ccc(Br)cc2C2C=CCC12 (stereo unspecified)	0	60*	69*	-38	7	-4	6	DNA intercal 2=3%
CSc1ccc(/C=N/Nc2cccc(C(=O)O)c2)cc1	9	26*	78*	-14	1	.	5	DNA intercal 2=6%
COc1ccccc1Nc1ccc2c(O)cc(S(=O)(=O)O)cc2c1	5	18*	119*	-24	8	.	4
CCOC(=O)Cn1nc(C)cc1NC(=O)c1cccnc1	2	21*	0	0	0	1	-1
c1ccc(-c2nc(-c3cccnc3)n[nH]2)cc1	.	.	.	.	.	-1	.
O=C(Nc1ccc2nc(-c3ccco3)c(-c3ccco3)nc2c1)NC1CC1	14	24*	1	-24	0	.	19*
COc1ccc(OC)c(-c2cc(C(=O)N/N=C/c3ccc(F)cc3)c3ccccc3n2)c1	-5	.	.	.	.	-2	.
Cc1cc(/C=C2\SC(=S)NC2=O)cc(C)c1O	-99	-11	-5	2	-2	-6	.
CCN(CC)CCN(Cc1cc2ccc(C)c(C)c2[nH]c1=O)C(=S)NCc1ccco1	4	1	0	-1	-3	-1	.
CC(C)C(C(=O)O)N1C(=O)/C(=C/C=C/c2ccco2)SC1=S (stereo unspecified)	-1	83*	107*	-39	13*	6	40*	Keap1 TSA=0.91*
c1ccc(CNc2c3ccccc3nc3ccccc23)cc1	4	-1	-7	-3	-2	-2	.
